Assay results published in PubChem BioAssay.
“And” between values parts separate entries of the source, which are not always exact repeats. Identical values can stand only once. Records with an inconclusive call do not appear. The source made the active and inactive calls. Unless noted, how the calls were made is not given here.

Legend:
[1] = compounds altering circadian rhythm period length – cell-based, LOPAC library, luminescence reporter (AID 2774); conditions: circadian reporter cells, at 7 µM, actives lie on both sides;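 further: values are relative to mean of DMSO wells on each plate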
[2] = system: Hepatitis C virus NS3 helicase; assay: blockers of NS3h binding to ssDNA – biochemical, fluorescence polarization, LOPAC1280 library, primary screen (AID 687035; in the data active means inhibition above about 37%); conditions: Purified HCV NS3 helicase, Cy5-dT15 ssDNA binding fluorescence polarization; stronger effect = higher value; concentration not given here
[3] = compounds altering Cy5-DNA-NS3h complex signal – biochemical, LOPAC1280, artefact control for HCV NS3 helicase inhibitor project (AID 687037); conditions: Cy5-DNA-NS3h complex fluorescence interference counterscreen
[4] = system: Aerobactin synthetase IucA (Klebsiella pneumoniae); assay: inhibition of K. pneumoniae IucA enzyme – biochemical, Tocris library, absorbance (AID 1345561); conditions: purified IucA enzyme assay, absorbance (OD) read-out; stronger effect = lower value;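 tested at 8 µM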;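 further: 100% = enzyme without compound and 0% = no enzyme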
[5] = system: Aerobactin synthetase IucA (Klebsiella pneumoniae, hypervirulent); assay: biochemical IucA inhibition screen of LOPAC library by absorbance (AID 1346212); conditions: IucA enzyme assay, absorbance (OD) readout; stronger effect = lower value;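 tested at 8 µM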;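 further: 100% = no compound wells and 0% = no enzyme wells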
[6] = viability loss with induced miR-34 in A549 – imaging, A549 dox-inducible miR-34, nuclei and caspase counts, primary screen (AID 1347080;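 active means compounds whose cell count with miR-34 switched on is under 0.7 times the count with it off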); conditions: A549 miR-34 inducible, Hoechst nuclei count, 48 h
[7] = blockers of cellular phospholipid synthesis – cell-based, LOPAC library, screen 4, primary screen (AID 1347384); conditions: animal cells, phospholipid biosynthesis inhibition screen; at 10 µM
[8] = galactose survival enhancers in mitochondrial complex I cybrids – cell-based, galactose medium, ATP luminescence, primary screen (AID 1645843;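 active means z-score of at least 1.8 in each of two replicates, scored against plate mean and spread of sample wells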;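 further: positive z means more ATP and so rescue of galactose-driven cybrid death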); conditions: complex I mutant cybrid cells, 72 h, stronger effect = higher value
[9] = molecular target: ATP-dependent translocase ABCB1 (Homo sapiens) (UniProt P08183); assay: P-glycoprotein substrate transport blockade – cell-based (AID 377; in the data active means fluorescence slope change above about 50%); conditions: MDR1-expressing cells, fluorescent substrate accumulation slope; stronger effect = higher value; concentration not given here
Chain of ATP-dependent translocase ABCB1 (Homo sapiens) (P08183 whole entry, looked up): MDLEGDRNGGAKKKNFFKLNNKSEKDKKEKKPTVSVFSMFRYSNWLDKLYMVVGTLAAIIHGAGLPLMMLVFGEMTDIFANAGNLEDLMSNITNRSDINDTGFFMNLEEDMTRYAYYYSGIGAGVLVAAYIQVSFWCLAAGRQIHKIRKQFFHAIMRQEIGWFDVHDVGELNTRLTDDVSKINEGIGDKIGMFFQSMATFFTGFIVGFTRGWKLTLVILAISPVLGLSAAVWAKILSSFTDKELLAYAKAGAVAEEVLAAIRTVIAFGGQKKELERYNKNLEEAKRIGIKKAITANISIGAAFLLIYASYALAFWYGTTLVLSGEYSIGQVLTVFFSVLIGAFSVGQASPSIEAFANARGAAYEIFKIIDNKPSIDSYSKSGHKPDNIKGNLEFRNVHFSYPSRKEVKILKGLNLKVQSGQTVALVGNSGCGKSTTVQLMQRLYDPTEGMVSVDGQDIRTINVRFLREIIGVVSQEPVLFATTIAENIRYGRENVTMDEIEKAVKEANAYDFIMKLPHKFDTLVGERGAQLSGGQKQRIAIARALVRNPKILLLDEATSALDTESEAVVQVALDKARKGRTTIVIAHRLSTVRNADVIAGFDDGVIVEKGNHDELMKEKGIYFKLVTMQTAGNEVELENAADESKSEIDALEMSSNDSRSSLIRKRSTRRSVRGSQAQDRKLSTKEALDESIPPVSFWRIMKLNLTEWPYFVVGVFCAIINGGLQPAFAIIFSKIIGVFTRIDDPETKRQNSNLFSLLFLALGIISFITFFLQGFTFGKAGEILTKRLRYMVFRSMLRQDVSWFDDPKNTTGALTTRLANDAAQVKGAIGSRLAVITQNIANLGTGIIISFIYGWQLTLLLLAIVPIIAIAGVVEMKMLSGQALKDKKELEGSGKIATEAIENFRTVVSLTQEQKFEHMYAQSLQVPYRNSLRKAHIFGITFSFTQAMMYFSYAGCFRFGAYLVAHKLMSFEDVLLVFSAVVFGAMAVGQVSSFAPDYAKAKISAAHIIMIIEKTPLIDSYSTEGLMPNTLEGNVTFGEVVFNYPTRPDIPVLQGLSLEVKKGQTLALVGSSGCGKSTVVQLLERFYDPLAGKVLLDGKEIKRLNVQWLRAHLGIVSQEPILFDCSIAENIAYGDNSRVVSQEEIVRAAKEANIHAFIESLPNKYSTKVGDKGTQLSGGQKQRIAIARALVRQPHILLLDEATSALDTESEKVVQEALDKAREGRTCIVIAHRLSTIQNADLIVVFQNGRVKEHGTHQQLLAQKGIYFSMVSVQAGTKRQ

[10] = compounds altering viability of human ES cells (AID 493140); conditions: human embryonic stem cell survival screen; stronger effect = higher value;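 further: cells exposed to compounds for four days before counting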
[11] = P. berghei load reduction in hepatocytes – cell-based, HepG2, luciferase luminescence, HepG2 viability, primary screen (AID 624349; in the data active means parasite load remaining mostly below about 12%, no sharp cut-off; inactive means mostly above about 10%;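 further: 100% = mean of DMSO negative control wells on the same plate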); conditions: P. berghei liver stage in HepG2, luciferase luminescence, concentration not given here; parasite load remaining: stronger effect = lower value; viability: measured here: HepG2 viability without parasites
[12] = EMT-state selective cytotoxicity in co-culture – imaging, PC-3E GFP, TEM4-18 mCherry, primary screen (AID 1345086;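 active means compounds killing one labelled cell type while sparing the other, by normalised counts and ratio limits, not self-fluorescent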;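 further: cells exposed to compound for 72 h before imaging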;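 on red/green cell ratio (normalised): normalised mesenchymal count divided by normalised epithelial count so high means epithelial killing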); conditions: PC-3E GFP / TEM4-18 mCherry co-culture, imaging cell counts, at 1 µM
[13] = molecular target: Mitogen-activated protein kinase 7 (Homo sapiens) (UniProt Q13164); assay: Gal4-ERK5 driven luciferase induction – cell-based, HTS, primary screen (AID 1508626;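 active means luciferase signal above three times the same-plate solvent-only control wells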;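 further: luciferase driven by Gal4-ERK5 fusion binding five Gal4 sites before minimal TATA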); conditions: HeLa Gal4-ERK5 transactivation, 18 h, at 5 µM, stronger effect = higher value
Chain of Mitogen-activated protein kinase 7 (Homo sapiens) (Q13164 whole entry, looked up, the tested form may be a part): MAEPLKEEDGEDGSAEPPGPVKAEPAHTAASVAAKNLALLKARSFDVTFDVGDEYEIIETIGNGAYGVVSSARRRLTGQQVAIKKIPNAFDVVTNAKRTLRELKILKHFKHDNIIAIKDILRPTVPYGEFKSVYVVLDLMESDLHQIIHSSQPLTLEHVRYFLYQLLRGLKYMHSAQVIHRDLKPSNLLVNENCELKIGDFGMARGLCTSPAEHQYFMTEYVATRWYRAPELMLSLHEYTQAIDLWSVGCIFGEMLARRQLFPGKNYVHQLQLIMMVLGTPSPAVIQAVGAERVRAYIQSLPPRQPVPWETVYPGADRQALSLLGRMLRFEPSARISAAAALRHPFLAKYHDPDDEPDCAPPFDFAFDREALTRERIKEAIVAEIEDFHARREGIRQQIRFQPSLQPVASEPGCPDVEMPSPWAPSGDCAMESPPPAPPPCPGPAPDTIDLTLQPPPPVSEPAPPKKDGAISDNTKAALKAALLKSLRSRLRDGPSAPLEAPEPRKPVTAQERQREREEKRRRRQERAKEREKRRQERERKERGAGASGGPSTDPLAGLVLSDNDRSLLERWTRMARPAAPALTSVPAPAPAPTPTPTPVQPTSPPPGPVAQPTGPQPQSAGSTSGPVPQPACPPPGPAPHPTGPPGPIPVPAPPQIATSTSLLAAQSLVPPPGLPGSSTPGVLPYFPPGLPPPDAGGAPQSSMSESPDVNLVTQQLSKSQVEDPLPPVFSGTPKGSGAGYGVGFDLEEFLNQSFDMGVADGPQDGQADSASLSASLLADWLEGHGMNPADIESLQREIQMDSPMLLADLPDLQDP

[14] = viability loss in pontine glioma line – cell-based, SU-DIPG-XIII, MIPE4.0, CellTiter-Glo, qHTS, dose response (AID 1347061; cut-off not given, nearly all actives have AC50 up to about 37 µM;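 further: cells exposed to compound for 48 hours before readout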); conditions: CellTiter-Glo ATP luminescence
[15] = viability loss in pontine glioma line – cell-based, JHH-DIPG-1, MIPE4.0, CellTiter-Glo, qHTS, dose response (AID 1347062; cut-off not given, nearly all actives have AC50 up to about 27 µM); conditions: JHH-DIPG-1 viability, CellTiter-Glo ATP luminescence
[16] = viability loss in pontine glioma line – cell-based, SU-DIPG-XIII, MIPE5.0, CellTiter-Glo, qHTS, dose response (AID 1347064; cut-off not given, nearly all actives have AC50 up to about 23 µM); conditions: CellTiter-Glo ATP luminescence
[17] = viability loss in pontine glioma line – cell-based, SU-DIPG-XXV, MIPE5.0, CellTiter-Glo, qHTS, dose response (AID 1347065; cut-off not given, nearly all actives have AC50 up to about 26 µM;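 further: cells exposed to compound for 48 hours before ATP readout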); conditions: CellTiter-Glo ATP luminescence
[18] = JHH-DIPG-1 glioma cell viability, MIPE5.0 library, CellTiter-Glo luminescence, qHTS (AID 1347067; cut-off not given, nearly all actives have AC50 up to about 26 µM;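 further: cells exposed to compound for 48 hours before readout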); conditions: JHH-DIPG-1 glioma viability, CellTiter-Glo ATP luminescence
[19] = growth inhibition of DIPG cells – cell-based, MIPE5.0 library, qHTS (AID 1347068; cut-off not given, nearly all actives have IC50 up to about 30 µM); conditions: SU-DIPG-XXV viability
[20] = chitosan synthesis blockers in C. neoformans – flow cytometry, Cibacron Brilliant Red staining (AID 1347148); conditions: Cryptococcus neoformans chitosan, stronger effect = lower value; at 10 µM unless noted;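 further: compound exposure lasted three days at 37 degrees C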
[21] = viability loss in pontine glioma line – cell-based, SU-DIPG-XVII, MIPE5.0, CellTiter-Glo, qHTS, dose response (AID 1347060; cut-off not given, nearly all actives have AC50 up to about 26 µM); conditions: CellTiter-Glo ATP luminescence
[22] = viability loss in pontine glioma line – cell-based, SU-DIPG-IV, MIPE4.0, CellTiter-Glo, qHTS, dose response (AID 1347063; cut-off not given, nearly all actives have AC50 up to about 30 µM;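 further: compound exposure lasted 48 hours before the viability readout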); conditions: CellTiter-Glo ATP luminescence
[23] = stronger effect = lower value, cell number ratio, induced over uninduced
[24] = measured here: relative caspase fold change +Dox/-Dox
[25] = measured here: total cells with miR-34 induction, stronger effect = lower value
[26] = measured here: total cells without miR-34 induction

With `C[C@@H](N)Cc1cnc[nH]1` the period change [1] was -0.03 h (inactive), the inhibition [2] was -1% (inactive) and the fluorescence ratio (interference) [3] was 1 (inactive). For the same molecule, the remaining activity [4] was 120% (inactive), the remaining activity [5] was 105% (inactive) and the fold change ([6]; stronger effect = lower value) was 0.943 (inactive). For the same molecule, the fold change [6, 23] was 1.02 (inactive), the fold change [6, 24] was 0.922 and 0.657 and the cell count [6, 25] was 9840 and 7980. The cell count [6, 26] was 10400 and 7800, the outcome [7] was “inactive” and the z-score [8] was 0.195 (inactive) and -0.325 (inactive).

With `c1ccc2sc(C3(N4CCCCC4)CCCCC3)cc2c1` the period change [1] was -0.2 h (inactive), the inhibition [2] was -3% (inactive) and the fluorescence ratio (interference) [3] was 1 (inactive). The remaining activity [4] was 107% (inactive), the remaining activity [5] was 110% (inactive) and the fold change ([6]; stronger effect = lower value) was 0.986 (inactive). The fold change [6, 23] was 0.965 (inactive), the fold change [6, 24] was 1.78 and 0.772 and the cell count [6, 25] was 8350 and 7790. The cell count [6, 26] was 8470 and 8070, the outcome [7] was “inactive” and the z-score [8] was -1.48 (inactive) and -1.21 (inactive).

For `c1cncc(C2=NCCC2)c1`, the fluorescence slope change [9] was 24.1% (inactive), the survival [10] was 4.17 (inactive) and the parasite load remaining [11] was 113% (inactive). For the same molecule, the viability [11] was 106%, the red/green cell ratio (normalised) ([12]; actives lie on both sides) was 0.94 (inactive) and the normalised cell number ([12]; measured here: epithelial PC-3E GFP cell survival) was 1. The normalised cell number ([12]; measured here: mesenchymal TEM4-18 mCherry cell survival) was 0.94, the fold change ([6]; stronger effect = lower value) was 0.891 (inactive) and the fold change [6, 24] was 1.54. The cell count [6, 25] was 7680, the cell count [6, 26] was 8620 and the luciferase signal [13] was 48 AU (inactive).

With `C/C(O)=C(\C#N)C(=O)Nc1cc(Br)ccc1Br` the period change [1] was 0.265 h (inactive), the survival [10] was 124 (inactive) and the inhibition [2] was 1% (inactive). The fluorescence ratio (interference) [3] was 1 (inactive), the remaining activity [4] was 116% (inactive) and the remaining activity [5] was 112% (inactive). The outcome [14] was “inactive”, the outcome [15] was “inactive” and the outcome [16] was “inactive”. For the same molecule, the outcome [17] was “inactive”, the outcome [18] was “inactive” and the outcome [19] was “inactive”. For the same molecule, the fold change ([6]; stronger effect = lower value) was 1.11 (inactive) and 0.867 (inactive), the fold change [6, 24] was 0.986 and 2.29 and the cell count [6, 25] was 5190 and 8220. The cell count [6, 26] was 4660 and 9480, the fold fluorescence [20] was 3.51 [at 138.9 µM] (inactive) and the z-score [8] was 2.97 (active).

In the case of `O=C(N[C@H]1CN2CCC1CC2)c1ccc(Cl)cc1`, the inhibition [2] is reported as -1% (inactive), the fluorescence ratio (interference) [3] is reported as 1 (inactive) and the remaining activity [4] is reported as 93.4% (inactive). For the same molecule, the remaining activity [5] was 109% (inactive), the outcome [21] was “inactive” and the outcome [15] was “inactive”. The outcome [22] was “inactive”, the outcome [16] was “inactive” and the outcome [17] was “inactive”. For the same molecule, the outcome [18] was “inactive”, the outcome [19] was “inactive” and the fold change ([6]; stronger effect = lower value) was 1.07 (inactive). The fold change [6, 23] was 0.932 (inactive), the fold change [6, 24] was 1.52 and 1.27 and the cell count [6, 25] was 10700 and 8830. For the same molecule, the cell count [6, 26] was 10000 and 9480, the outcome [7] was “inactive” and the z-score [8] was 0.385 (inactive) and 0.125 (inactive).
